Rows were chosen to be rich in hits. Some 3.1% of all compounds tested hit in one or more screens of this group.
Vif-A3G inh – qHTS for Inhibitors of Vif-A3G Interactions: qHTS; Potency, µM (highest dose often 46.1 µM), hits mostly inhibitors; 410,000 compounds, 0.076% hits; DNA dC->dU-editing enzyme APOBEC-3G (Homo sapiens), Q9HC16; HeLa A3G-eYFP + Vif (tagged APOBEC3G with the HIV-1 protein that degrades it), YFP fluorescence, overnight; further: nearly all actives have a fitted effect of over 60% in size
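HeLa cells stably expressing Vif and C-terminally eYFP-tagged A3G, seeded overnight at 37 deg C, then exposed to compound by pintool overnight at 37 deg C. Rise in yellow fluorescence (Ex 488/Em 500-530, Acumen) marks blocked Vif-driven A3G degradation.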
Vif-A3F inh – qHTS for Inhibitors of Vif-A3F Interactions: qHTS. HeLa A3F-eYFP + Vif (tagged APOBEC3F with the HIV-1 protein that degrades it), YFP fluorescence increase. Potency, µM (top dose mostly 46.1 µM). 390,000 compounds, 0.2% hits. AID 602313, 2012; further: nearly all actives have a fitted effect of over 65% in size
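HeLa cells stably expressing Vif plus C-terminally eYFP-tagged A3F were seeded, incubated overnight at 37 deg C, dosed with compound, incubated overnight again at 37 deg C. Yellow fluorescence (Ex 488/Em 500-530) reported blocked Vif-mediated A3F-eYFP degradation.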
TSHR antag – Antagonists of the Thyroid Stimulating Hormone Receptor: HTS campaign. Thyrotropin receptor (Homo sapiens), P16473. TSHR-expressing cells, TSH-stimulated cAMP HTRF, 2 h; stronger effect = lower value. activity change, negative = inhibition, % at 11.5 µM. 330,000 compounds, 0.2% hits. AID 504810, 2011;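 active means activity change below a set negative limit, meaning inhibition stronger than a set level, cut at about -70% in these data; inconclusive means activity change between two set negative limits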
Target sequence (P16473 whole entry, looked up): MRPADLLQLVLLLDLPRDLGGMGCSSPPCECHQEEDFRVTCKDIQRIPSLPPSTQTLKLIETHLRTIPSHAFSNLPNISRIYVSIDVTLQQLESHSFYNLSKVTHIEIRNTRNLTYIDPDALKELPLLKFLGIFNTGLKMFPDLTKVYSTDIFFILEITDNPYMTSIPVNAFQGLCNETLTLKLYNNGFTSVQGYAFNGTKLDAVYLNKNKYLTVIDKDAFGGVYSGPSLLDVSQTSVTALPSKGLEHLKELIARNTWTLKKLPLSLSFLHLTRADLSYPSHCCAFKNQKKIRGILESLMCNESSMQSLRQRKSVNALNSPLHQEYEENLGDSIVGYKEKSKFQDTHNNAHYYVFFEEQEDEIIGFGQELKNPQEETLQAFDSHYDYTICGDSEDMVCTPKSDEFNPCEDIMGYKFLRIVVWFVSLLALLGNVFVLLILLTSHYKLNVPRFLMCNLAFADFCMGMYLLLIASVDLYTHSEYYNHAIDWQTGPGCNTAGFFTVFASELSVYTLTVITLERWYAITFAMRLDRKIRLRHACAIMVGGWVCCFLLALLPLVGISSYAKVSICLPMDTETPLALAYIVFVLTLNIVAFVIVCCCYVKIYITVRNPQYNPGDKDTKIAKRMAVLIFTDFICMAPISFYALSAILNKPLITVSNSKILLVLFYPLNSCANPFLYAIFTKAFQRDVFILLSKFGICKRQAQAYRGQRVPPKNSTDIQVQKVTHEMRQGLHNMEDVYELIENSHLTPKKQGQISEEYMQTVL
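TSHR-expressing cells were treated with compounds, then stimulated with TSH at EC80 (4nM final) for 2 hours at 37 deg C. Cellular cAMP was measured by HTRF competition between lysate cAMP and cAMP-d2 for a cryptate-labelled anti-cAMP antibody.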
PLK1 PBD inh – qHTS for Inhibitors of PLK1-PDB (polo-like kinase 1 - polo-box domain): Primary Screen; Serine/threonine-protein kinase PLK1 (Homo sapiens), P53350; Plk1 PBD binding of FITC phosphopeptide, fluorescence polarization; Potency, µM, hits mostly inhibitors; 360,000 compounds, 2.8% hits; AID 720504, 2013; further: series mostly up to about 57 µM; nearly all actives have a fitted effect of over 65% in size
VDR inhibitor – Inhibitors of the vitamin D receptor (VDR): qHTS | Vitamin D3 receptor (Homo sapiens), P11473 | VDR-SRC2-3 peptide fluorescence polarization, 2 h | Potency, µM, most hits filed as inhibitors | 400,000 compounds, 0.93% hits | AID 504847, 2011
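Compounds are added to VDR with labelled SRC2-3 coactivator peptide and held 2 h at room temperature. Inhibition of the VDR–peptide interaction is then read as a change in fluorescence polarization.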
Numbers stand for hits; 0 = inactive; ? = inconclusive; - = not tested or not shown. Unless noted, the call rests on the fitted dose curve; in most records, active means well fitted curve in the direction sought with a large enough effect; inconclusive means small, poorly fitted or top-dose-only effect, or another doubt; inactive means no such curve, though single readings can be large; an effect the other way counts as inactive or inconclusive.

SMILES | Vif-A3G inh | Vif-A3F inh | TSHR antag | PLK1 PBD inh | VDR inhibitor
c1cncc(CNc2cc(-c3ccoc3)ncn2)c1 | - | - | - | - | 22µM
COc1nccnc1NS(=O)(=O)c1ccc(NC(=S)NC(=O)c2ccccc2)cc1 | 0 | 0 | 0 | 0 | 0
O=Cc1ccc(CS)cc1 | 0 | - | - | - | -
CNC(=O)COC(=O)c1cc(-c2ccco2)nc2ccccc12 | 0 | 0 | 0 | 23.8µM | ?
OCCCn1c(C2CCCN2c2nc(-c3ccc(Cl)cc3)cs2)nc2cc(Cl)c(N3CCCCC3)cc21 (stereo not drawn) | 0 | ? | - | 0 | 0
COC(=O)c1ccc(-n2cc(-c3ccc(OC)cc3)[nH]c2=S)cc1 | 0 | 0 | 0 | 6.7µM | 0
COc1ccc(C2Nc3ccccc3C(=O)N2Cc2ccco2)cc1COc1c(C)cccc1C (stereo not drawn) | 0 | - | - | - | 14µM
O=C(CCC1N=C2c3ccccc3N=C(SCc3ccccc3Cl)N2C1=O)NCCc1ccccc1 (stereo not drawn) | 0 | 0 | - | - | 0
CCc1nnc(NC(=O)[C@@H]2CCCN2C(=O)c2cccs2)s1 | 0 | - | - | - | 0
CCOC(=O)C(CC)(CC)C(=O)/C=C/c1cccc(Br)c1 | 0 | 0 | - | 0 | 79µM
CC1CCCCC1NC(=O)CCNS(=O)(=O)c1cc(Br)cnc1N (stereo not drawn) | 0 | 0 | 0 | 0 | 0
Cc1cccc(NC(=O)CCNS(=O)(=O)c2ccc3c(c2)CCN3C(=O)C2CC2)c1 | 0 | 0 | - | - | 0
COc1ccccc1OCc1nc2ccccc2[nH]1 | 0 | 0 | 0 | 0 | 0
CCCN(C(=O)c1cc(S(=O)(=O)N2CCc3ccccc32)cn1C)c1ccc(OCC)cc1 | 0 | 0 | - | - | 0
OC(CBr)C[n+]1cc(Br)cc2ccccc21 (stereo not drawn) | 0 | - | - | - | -
COc1cc(/C=C2\SC(c3ccccc3)=NC2=O)cc(Cl)c1O | 0 | 0 | 0 | 11µM | ?
CC[C@H](C)[C@H](NC(=O)CNC(=O)[C@H](CCCNC(=N)N)NC(=O)[C@H](CO)NC(=O)[C@H](C)NC(=O)[C@H](Cc1ccc(O)cc1)NC(=O)[C@H](Cc1c[nH]c2ccccc12)NC(=O)[C@H](C)NC(=O)[C@@H]1CCCN1C(=O)[C@H](CC(N)=O)NC(=O)[C@@H](NC(=O)[C@H](CC(=O)O)NC(=O)[C@@H]1CCCN1C(=O)[C@@H](N)[C@@H](C)O)[C@@H](C)CC)C(=O)N[C@@H](CCCNC(=N)N)C(=O)N1CCC[C@H]1C(=O)N[C@H](C(=O)NCC(=O)N[C@@H](CCCNC(=N)N)C(=O)N[C@@H](Cc1ccccc1)C(N)=O)C(C)C | - | - | - | - | 0
Oc1ccc(/C=N/N=C(c2ccccc2)c2ccccc2)c(O)c1O | ? | 0 | 0 | 12µM | 0
COc1ccc(CN2CCCC(C(=O)N3CCCCC3)C2)c(OC)c1 (stereo not drawn) | 0 | 0 | 0 | 30µM | ?
COc1ccc(-c2nc(SCC(=O)Nc3c(C)cc(C)cc3C)n[nH]2)cc1 | 0 | 0 | - | - | 0
Cc1cccc(NC2SC(=O)N(c3ccccc3)C2=O)c1 (stereo not drawn) | 0 | 0 | 0 | 0 | 0
Cc1ccc(S(=O)(=O)N2CCN(c3nc(-c4ccc(F)cc4)nc4cc(Cl)ccc34)CC2)cc1 | 0 | - | - | - | 0
Cc1sc(NC(=S)NC(=O)c2ccc(C(C)(C)C)cc2)c(C#N)c1C | 0 | 0 | 0 | ? | 0
S=C(NC1CCCCC1)N(CCc1ccccc1)CCc1ccccc1 | 0 | 7.08µM | 0 | 0 | 0
CN(C)c1ccc(/C=C/c2ccnc3ccc([N+](=O)[O-])cc23)cc1 | 0 | - | - | - | -
SMILES | Vif-A3G inh | Vif-A3F inh | TSHR antag | PLK1 PBD inh | VDR inhibitor
Cc1ccc(C(C[N+](=O)[O-])c2c(-c3ccccc3O)[nH][nH]c2=O)cc1 (stereo not drawn) | 0 | 0 | 0 | ? | 22.4µM
COc1cccc2cc(C(=O)NCCc3c[nH]c4ccccc34)c(=O)oc12 | 0 | 0 | 0 | 11.9µM | 0
Cc1cc([N+](=O)[O-])c2[nH]c(C(=O)N/N=C/c3ccccc3C(=O)O)c(-c3ccccc3)c2c1 | 0 | 0 | 0 | 30µM | 0
Cc1nnc(N2C(=O)c3oc4ccccc4c(=O)c3C2c2cccc(OCCC(C)C)c2)s1 (stereo not drawn) | 0 | 0 | - | - | 0
O=C(O)c1ccc(C2(c3ccc(C(=O)O)cc3)OC(=O)c3ccccc32)cc1 | 0 | 0 | 0 | 0 | 0
Cc1ccc(/C=C2\S/C(=N/S(=O)(=O)c3cccs3)NC2=O)cc1 | 0 | ? | 0 | 19µM | 0
Cc1ccc(C)c(NC(=O)CCc2ccc(S(=O)(=O)NC3CCCCC3)cc2)c1 | 0 | 0 | 0 | 6.7µM | 0
NCC(=O)N[C@@H](CCCN=C(N)N)C(=O)NCC(=O)N[C@@H](CC(=O)O)C(=O)N[C@@H](CO)C(=O)N1CCC[C@H]1C(=O)O | - | - | - | - | 0
Nc1sc(Cc2ccccc2)cc1C(=O)NC1CCCCC1 | - | - | - | 26.7µM | -
CC(=O)N1CCc2c(sc(NC(=O)Cc3ccc(F)cc3)c2C#N)C1 | 0 | 0 | 0 | 0 | 0
C=C[C@@H]1c2cc(C)ccc2N(S(=O)(=O)c2ccc(C)cc2)[C@H](c2ccc(C(C)(F)F)cc2)C1(C#N)C#N | 0 | - | - | - | -
COc1ccc2nc(N3C(=O)C(O)=C(C(=O)c4ccco4)C3c3ccc(C)o3)sc2c1 (stereo not drawn) | 0 | 0 | 0 | 19µM | ?
C=CC[C@H]1CC(Cc2ccccc2)=C[C@H](CC=C)N1 | 0 | 0 | 0 | 23.8µM | ?
N#Cc1c(NC(=O)c2ccccc2Cl)n(Cc2ccccc2)c2nc3ccccc3nc12 | ? | ? | 0 | 15µM | ?
Cc1onc(-c2c(F)cccc2Cl)c1C(=O)O/N=C(\N)c1ccc([N+](=O)[O-])o1 | 22.4µM | 0 | 0 | 0 | 0
CCCCCCSc1ccc([C@H]2N[C@@](CC(C)C)(C(=O)OC)[C@H]3C(=O)N(C)C(=O)[C@@H]23)cc1OC | 0 | 0 | 0 | 21µM | 0
CC1=CC(=C(C#N)c2nc3ccccc3s2)C=C(C)N1CC1CCCO1 (stereo not drawn) | ? | ? | 0 | 27µM | 0
C=C(Nc1ccc(OC)cc1)C(=O)OC | - | - | - | - | 0
CC(C)C[C@H](NC(=O)[C@H](CCC(N)=O)NC(=O)[C@H](CCCCN)NC(=O)[C@H](CCC(N)=O)NC(=O)[C@@H](N)CCC(=O)O)C(=O)N[C@@H](CCC(N)=O)C(=O)O | - | - | - | - | 0
CCc1ccc(/C=C/C(=O)C2C(=O)c3ccccc3C2=O)cc1 | 0 | 0 | 0 | 27µM | ?
Cc1cccc(-c2nnc(SCC#N)n2C)c1 | 0 | 0 | 0 | 26.7µM | 0
CC(=O)Oc1cc2c3c(c1)/C(=C1/SC(=S)NC1=O)C(=O)N3C(C)(C)C=C2C | 0 | 0 | 0 | 26.7µM | ?
CN1CCc2c(sc3c2C(=O)NC(c2ccccn2)N3)C1 (stereo not drawn) | 0 | 0 | 0 | ? | 25.1µM
O=C(Nc1ccccc1[N+](=O)[O-])c1cncc(Br)c1 | 0 | 0 | 0 | 30µM | 0
CCc1nnc(NS(=O)(=O)c2ccc(NC(=O)Nc3ccc(OC)cc3)cc2)s1 | 0 | 0 | 0 | 0 | 0
Brc1ccc(/C=N/Nc2nncc(-c3ccccc3)n2)o1 | - | - | 0 | - | -
CCC1CN(C(=O)NCc2ccccc2)c2ccccc2O1 (stereo not drawn) | 0 | 0 | -72 | 0 | 0
